The text below walks through data of PubChem BioAssay (NCI).

The panel holds about 83,000 compounds, 20% with a hit somewhere; the sample as a whole holds those more often.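 For each line, cells grew in 96-well plates with the test compound present at a single concentration for 48 hours.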 A number with no mark means an inactive call. Activity calls are given as the source filed them. How the source made its calls: active means growth percent below 10; inactive means the rest.

Common to all, as to test: NCI-60 one-dose screen, 48 h (100 = growth as untreated, 0 = no growth, -100 = all killed)
Holding throughout (settings): 10 µM unless noted

Experiment [1] deals with T-47D breast.
In experiment [2] the test system is BT-549 breast.
Experiment [3] deals with MDA-MB-435 melanoma.
Experiment [4] has as its system SW-620 colon.
The subject of experiment [5] is MCF7 breast.
Experiment [6] concerns HCT-116 colon.
For experiment [7], the system named is HCC-2998 colon.
Experiment [8] relates to KM12 colon.

On to `O=C1Nc2ccccc2/C1=C/C(=O)c1ccc(N2CCCCC2)cc1`, for which the growth in experiment [1] is 59.9%; in experiment [2], 90.8%; in experiment [3], 88.2%; in experiment [4], -22.7% (active); in experiment [5], 68.9%; in experiment [6] it was 92.7%. Besides, the growth in experiment [7] is 105%; in experiment [8] it was 90.5%.
In the case of `O=[N+]([O-])c1ccc(O)c(-c2nc3ccccc3s2)c1`, the growth is 49.7% in experiment [1]; 60.7% in experiment [2]; 71.4% in experiment [3]; 87.8% in experiment [4]; 81% in experiment [5]; 73% in experiment [6]. Further, the results for the growth in experiment [7] and in experiment [8] were 89.7% and 77.2%, respectively.
Turning to `Fc1ccc(NC(=S)c2ccccc2)cc1`, the growth in experiment [1] is 96.4%; in experiment [2], 90.3%; in experiment [3], 98%; in experiment [4] it was 102%; in experiment [5] it was 93.9%; in experiment [6], 103%. For the same compound, the growth in experiment [7] is 116%; in experiment [8], 100%.
Regarding `CCCSc1nc(N)nc2nc[nH]c12`, the growth was 97.6% in experiment [1]; 156% in experiment [2]; 117% in experiment [3]; 113% in experiment [4]; 104% in experiment [5]; 95.3% in experiment [6]. Besides, the values for the growth in experiment [7] and in experiment [8] were 115% and 114%, respectively.
On to `Cn1c(=O)c(C#N)c(-c2ccco2)n2c(S(=O)(=O)Cc3ccccc3)nnc12`, for which the growth is 90.6% in experiment [1]; 73.7% in experiment [2]; 83% in experiment [3]; 99.5% in experiment [4]; 74.9% in experiment [5]; 75.8% in experiment [6]. In addition, the growth in experiment [7] was 102%; in experiment [8] it was 93.7%.
Consider `CC(C)(C)c1cc(C(=O)N2CCC(C(=O)NCCN)CC2)cc(C(C)(C)C)c1`, for which the growth in experiment [1] was 78.8%; in experiment [2], 95.4%; in experiment [3] it was 98%; in experiment [4] it was 103%; in experiment [5], 92%; in experiment [6] it was 99.4%. For the same compound, the results for the growth in experiment [7] and in experiment [8] were 106% and 105%, respectively.
Take `CC1(C)CC[C@]2(C(=O)O)CC[C@]3(C)[C@H](CC[C@@H]4[C@@]5(C)CCC(=O)C(C)(C)[C@@H]5CC[C@]43C)[C@H]2[C@H]1OC(=O)C(F)(F)F`: the growth in experiment [1] was -25.2% [100 µM] (active); in experiment [2], -70% [100 µM] (active); in experiment [3] it was -69.3% [100 µM] (active); in experiment [4], -64.9% [100 µM] (active); in experiment [5] it was -40.1% [100 µM] (active); in experiment [6], -66.3% [100 µM] (active). Moreover, the growth in experiment [7] was -93.7% [100 µM] (active); in experiment [8], -75.7% [100 µM] (active).
As to `C=CCc1nc2ccccc2s1`, the growth in experiment [1] is 75.5%; in experiment [2], 101%; in experiment [3], 116%; in experiment [4], 98.9%; in experiment [5] it was 40.6%; in experiment [6], 104%. For the same compound, the growth is 114% in experiment [7] and 107% in experiment [8].
For the compound `Cc1cc(C)c(S(=O)(=O)/N=c2/n(-c3ccccc3)nc3n2CCN3C2=NCCN2)c(C)c1`, the growth in experiment [1] is 77.8%; in experiment [2] it was 73.8%; in experiment [3] it was 69.5%; in experiment [4] it was 84.8%; in experiment [5], 90.8%; in experiment [6], 55.7%. For the same compound, the results for the growth in experiment [7] and in experiment [8] were 61.5% and 85.4%, respectively.
As to `Cc1ccc(S(=O)(=O)n2cc(C(=O)C(=O)N3CCCCC3)c3ccccc32)cc1`, the growth was 36.1% in experiment [1]; 74.8% in experiment [2]; 87.1% in experiment [3]; 123% in experiment [4]; 85.8% in experiment [5]; 65.6% in experiment [6]. In addition, the growth was 82.3% in experiment [7] and 87.6% in experiment [8].
Take `COc1ccc(-c2cc(-c3ccccc3)nc(NCCNc3ccnc4cc(Cl)ccc34)n2)cc1`: the growth was -64.6% (active) in experiment [1]; -69.4% (active) in experiment [2]; -68.8% (active) in experiment [3]; -68.2% (active) in experiment [4]; -75.7% (active) in experiment [5]; -74.1% (active) in experiment [6]. The growth in experiment [7] was -81.1% (active); in experiment [8], -72.7% (active).
With `CC1(C)CC(=O)c2c(ccc(C(=O)C[C@@H](N)CO)c2N)O1`, the growth is 29.5% in experiment [1]; -4.27% (active) in experiment [2]; 39.5% in experiment [3]; 7.17% (active) in experiment [4]; 8.5% (active) in experiment [5]; 8.56% (active) in experiment [6]. Also, the values for the growth in experiment [7] and in experiment [8] were -20.4% (active) and 11%, respectively.
In the case of `CC[C@]12C=CCN3CC[C@@]4(c5ccc(OC)cc5N(C)[C@H]4[C@@](O)(C(=O)OC)[C@@H]1OC(=O)CCC(=O)N[C@H](Cc1c[nH]c4ccccc14)C(=O)OC)[C@@H]32`, the growth was -29.3% [100 µM] (active) in experiment [1]; -16.5% [100 µM] (active) in experiment [2]; -60.6% [100 µM] (active) in experiment [3]; -50.6% [100 µM] (active) in experiment [4]; -43.3% [100 µM] (active) in experiment [5]; 3.55% [100 µM] (active) in experiment [6]. Besides, the results for the growth in experiment [7] and in experiment [8] were -43.3% [100 µM] (active) and -35.1% [100 µM] (active), respectively.
On to `O=C(Nc1cccnc1)c1ccc2ccc3ccc(C(=O)Nc4cccnc4)nc3c2n1`, for which the growth was 37.2% in experiment [1]; 34.7% in experiment [2]; 24.9% in experiment [3]; 11% in experiment [4]; 28.9% in experiment [5]; 4.76% (active) in experiment [6]. Besides, the growth in experiment [7] is 3.41% (active); in experiment [8], 5.81% (active).
`c1cc2ccc3cc2cc1CNCCN1CCNCc2ccc4ccc(cc4c2)CNCCN(CCNC3)CCNCc2ccc3ccc(cc3c2)CNCC1`: the growth in experiment [1] was -6.97% (active); in experiment [2] it was 97.3%; in experiment [3] it was -5.25% (active); in experiment [4] it was 23.4%; in experiment [5] it was -5.39% (active); in experiment [6] it was 5.35% (active). Moreover, the values for the growth in experiment [7] and in experiment [8] were 19.2% and -15.5% (active), respectively.
